Compound activity from PubChem BioAssay.
Only some compounds are listed: those with a hit (about 4.2% of all), similar ones and a draw of the others.
RecA intein inh: inhibitors of M. tuberculosis RecA intein splicing; P9WHJ3; cell-free RecA intein splicing, fluorescence; inhibition, % (concentration not given with the values); hit rate 0.75% among 290,000; AID 2221; in the data active = inhibition above about 30%;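 note: 0% = vehicle wells and 100% = reference inhibitor control wells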
Target sequence (P9WHJ3 whole entry, looked up): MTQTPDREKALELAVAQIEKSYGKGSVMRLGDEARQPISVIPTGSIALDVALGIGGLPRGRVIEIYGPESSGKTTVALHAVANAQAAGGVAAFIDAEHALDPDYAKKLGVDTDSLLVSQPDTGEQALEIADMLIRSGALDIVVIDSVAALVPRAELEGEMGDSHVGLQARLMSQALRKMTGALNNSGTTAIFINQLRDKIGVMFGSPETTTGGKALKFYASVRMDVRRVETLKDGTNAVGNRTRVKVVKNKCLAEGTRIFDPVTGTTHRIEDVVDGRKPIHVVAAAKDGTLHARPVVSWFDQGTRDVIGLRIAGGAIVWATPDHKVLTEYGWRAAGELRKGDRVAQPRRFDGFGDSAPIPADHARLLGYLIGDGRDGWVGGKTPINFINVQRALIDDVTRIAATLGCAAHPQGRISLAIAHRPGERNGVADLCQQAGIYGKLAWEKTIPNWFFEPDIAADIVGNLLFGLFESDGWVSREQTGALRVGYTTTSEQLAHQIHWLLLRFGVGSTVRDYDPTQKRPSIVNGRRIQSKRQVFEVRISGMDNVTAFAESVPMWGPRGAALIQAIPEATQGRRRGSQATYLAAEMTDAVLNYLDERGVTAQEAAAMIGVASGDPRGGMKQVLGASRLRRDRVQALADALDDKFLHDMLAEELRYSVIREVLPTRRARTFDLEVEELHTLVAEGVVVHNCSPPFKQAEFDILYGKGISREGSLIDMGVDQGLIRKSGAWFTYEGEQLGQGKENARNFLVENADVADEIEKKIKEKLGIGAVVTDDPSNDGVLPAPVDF
GDH-TPI counter-1: counter-screen for M. tuberculosis FBA inhibitors: GDH-TPI coupled enzymes. GDH-TPI coupled enzyme counterscreen, NADH absorbance. inhibition, % at 4.8 µM. hit rate 1.2% among 360,000;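 note: 0% = DMSO wells and 100% = wells lacking the enzyme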
Mtb FBA inh: Mtb fructose-bisphosphate aldolase inhibition. P9WQA3. purified M. tuberculosis FBA, fluorescence read-out. inhibition, % at 1 µM. hit rate 2.3% among 360,000. AID 588726; in the data active = inhibition above about 27%;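 note: 0% = vehicle and 100% = reference inhibitor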
CCHFV vOTU inh: blocks the CCHF virus ovarian tumor domain protease | CCHFV vOTU protease, Pep-AMC fluorescence | inhibition, % at 11.5 µM | hit rate 0.55% among 370,000; note: 0% = vehicle wells with enzyme and 100% = no enzyme wells
Mtb FBA inh conf: Mtb FBA inhibition, confirmed. hit rate 78% among 5,600. inhibition, % at 1 µM. shares compounds with Mtb FBA inh. purified M. tuberculosis FBA, fluorescence read-out. AID 651616; in the data active = inhibition above about 27%;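 note: 0% = vehicle wells and 100% = reference inhibitor wells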
GDH-TPI counter-2: counter-screen for M. tuberculosis FBA inhibitors: GDH-TPI coupled enzyme inhibition; shares compounds with Mtb FBA inh; GDH-TPI coupled enzyme counterscreen, fluorescence; inhibition, % at 1 µM; hit rate 81% among 5,600; in the data active = inhibition above about 10%
Numbers without * were called inactive; · = not tested or not shown; + = active, no number. Cut-off read from the data, not from the text of the source, unless noted: active = inhibition above about 30%; inactive = the rest.

SMILES	RecA intein inh	GDH-TPI counter-1	Mtb FBA inh	CCHFV vOTU inh	Mtb FBA inh conf	GDH-TPI counter-2
Cc1ccc2nc(N/C(=N/S(=O)(=O)c3ccc(F)cc3)c3ccccc3)sc2c1	-2	20	2	5	·	·
COc1ccc(NS(=O)(=O)c2ccc(O)c(C(=O)OCC(=O)NC(C)C3CC4CCC3C4)c2)cc1 (centres undefined)	4	16	1	-7	·	·
COc1ccc(CNc2oc(-c3ccccc3)nc2C#N)cc1	7	18	92*	-26	95*	73*
CCCCNC(=O)C1(C)CCCCN1C(=O)c1ccc2ccccc2n1 (centres undefined)	·	-10	-4	9	·	·
Cc1ncc(C(=O)O)c(C(=O)O)c1N	-8	6	34*	-15	19	15*
COc1ccc(C(CNC(=O)c2ccc(-c3nc4ccccc4s3)o2)N2CCCC2)cc1 (centres undefined)	·	18	8	10	·	·
O=C(CC1C(=O)NCCN1Cc1c(F)cccc1Cl)NCCCOc1cccnc1 (centres undefined)	1	1	2	12	·	·
COc1ccc(C2Nc3ccccc3C(=O)N2Cc2ccccc2)cc1CN1CCOCC1 (centres undefined)	·	5	97*	-89	58*	50*
CCOc1ccccc1/C=C/c1cc(C(=O)O)c2ccccc2n1	1	9	29*	-17	91*	71*
C=CCNC(=S)N/N=C/c1ccc(-c2cc(Cl)ccc2Cl)o1	-20	27	-4	-8	·	·
COc1ccc2c(C)c(C(=O)O)oc2c1	0	6	17	-20	·	·
COc1cccc(C2C3=C(CC(C)(C)CC3=O)Nc3n[nH]c(C)c32)c1 (centres undefined)	0	13	43*	-37	161*	131*
CCOc1ccc(CNC(=O)C2CCN(S(=O)(=O)N3CCC(C)CC3)CC2)cc1OC	·	9	2	-1	·	·
Cc1ccc(CN2CCCCC(NC(=O)C(C)(C)C)C2=O)cc1 (centres undefined)	·	·	·	-5	·	·
Cc1c(C)c2ccc(O[C@@H]3O[C@H](CO)[C@H](O)[C@H](O)[C@H]3O)c(C)c2oc1=O	2	16	34*	7	49*	44*
COc1ccc(Cc2nnc(SCC(=O)NC3(C#N)CCCCC3)n2N)cc1	-1	6	2	9	·	·
COc1ccc(S(=O)(=O)N2CCN(C(=O)c3cccs3)CC2)cc1	2	0	79*	0	+	172*
CCOc1ccc(N(CC(=O)Nc2c(C)cccc2C)S(=O)(=O)c2c(C)[nH]c(=O)[nH]c2=O)cc1	-1	17	91*	-8	85*	53*
C=CCNC(=O)CN(C(=O)c1csc2ccc(Cl)cc12)c1cccc(Br)c1	·	·	·	5	·	·
CCN(CC)CCCNC(=O)c1ccc2c(SCC(=O)O)c3c(nc2c1)CCC3	3	·	·	·	·	·
COc1ccc(C2CC(c3cccc(Br)c3)=NN2c2ccc(S(N)(=O)=O)cc2)cc1 (centres undefined)	·	15	102*	-60	42*	31*
COc1ccc(NC(=O)COC(=O)C2CCN(S(=O)(=O)c3cccs3)CC2)cc1OC	·	4	1	11	·	·
COC(=O)C1CN(Cc2ccc(Cl)cc2)CCS(=O)(=O)N1Cc1cn(Cc2ccc(Cl)cc2)nn1 (centres undefined)	·	·	·	9	·	·
CC1CCN(C(=O)c2cc3c(=O)n4ccccc4nc3s2)CC1	-45	15	87*	-113	132*	100*
Cn1c2ccccc2c(=O)c2ccc(NCc3ccc4c(c3)OCO4)cc21	·	15	88*	-54	175*	110*
Cc1ccc2[nH]c(C(=O)N3CCCCC3)cc2c1	-1	3	3	4	·	·
CCNC(=O)c1c(O)c2ccccc2[nH]c1=O	-182	2	48*	-50	180*	141*
CC1CCN(c2ccc(C(=O)O)cc2NS(=O)(=O)c2ccccc2)CC1	·	·	·	6	·	·
COc1ccccc1NC(=O)N1CCCC1C(=O)Nc1ccc2c(c1)OCO2 (centres undefined)	-3	10	28*	4	99*	86*
